# Measured values published in PubChem BioAssay (NCI).
# The panel holds about 83,000 compounds, 20% with a hit somewhere; the sample as a whole holds those more often.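 Growth was measured after 48 h exposure to one concentration of compound in 96-well plates. Values under 10 count as active.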 Values without a mark were called inactive. The source made the active and inactive calls.
# System: HS 578T breast
# Experiment: NCI-60 one-dose screen, 48 h (100 = growth as untreated, 0 = no growth, -100 = all killed)
# Conditions: 10 µM unless noted
# Experimental: Growth inhibition of the HS 578T human tumor cell line is measured as a screen for anti-cancer activity. Cells are grown in 96 well plates and exposed to the test compound for 48 hours. Compounds are tested at a single concentration, which is 10^-5 M for most compounds. The reported endpoint is percent growth (GI% or GIPRCNT), where numbers from 0 - 100% represent growth inhibition, and numbers from -100% - 0 represent cell death. For example, a value of 40 represents 60% growth inhibition. A value of 0 means no net growth occurred over the course of the experiment. A value of -40 indicates 40% of cells at the beginning of the experiment died by the end of the experiment. A value of -100 means all cells are dead at the end of the experiment.
# NCI-60 Human Tumor Cell Lines Screen was performed using the standard one-dose NCI protocol, which is described in more detail at https://dtp.cancer.gov/discovery_development/nci-60/default.htm.
# Compounds with GIPRCNT values below 10 were considered active. Activity score was based on GIPRCNT using the following formula: […]
# Score is 0 for GIPRCNT values of 100 or above, 50 for GIPRCNT values of 0, and 100 for GIPRCNT values of -100.
row,Structure (SMILES),growth
1,COc1cc2c(cc1OC)C(=O)/C(=C/c1cc(C)c(O)c(C)c1)S2,36.8%
2,OCc1cnccc1NCCCCOc1ccc(Oc2ccccc2)cc1,59.6%
3,O=C(N/N=C/c1ccc(Oc2ccccc2)cc1)c1cnn2c1NC(c1ccccc1)C2 (stereo not given),32.3%
4,COc1ccc(C(=O)c2nc3ccccc3n2CC(=O)c2ccc(Cl)cc2)cc1,8.51% (active)
5,CC[C@]12C=CCN3CC[C@@]4(c5cc(NC(=O)CCC(=O)O[C@H]6CC[C@H]7[C@@H]8CCC9=CC(=O)CC[C@@H]9[C@H]8CC[C@]67C)c(OC)cc5N(C)[C@H]4[C@@](O)(C(=O)OC)[C@@H]1OC(C)=O)[C@@H]32,73.9%
6,CCCC/C=N/NC(=S)NCc1ccccc1,95%
7,CCNC(=O)Oc1ccc(/C(=C(\C)c2ccccc2)c2ccc(OCCCN(C)C)cc2)cc1,57%
8,CCN(c1ccccc1)S(=O)(=O)c1cc([N+](=O)[O-])ccc1Cl,82%
9,CCOC(=O)c1ccc2c(c1)ncn2-c1ccc(NC(=O)Nc2cccc(C)c2)cc1,84.1%
10,O=C(Cc1ccc(/C=C/C(=O)c2nccs2)cc1)Nc1ccccc1,88.5%
11,COc1ccc(/C=C2\Oc3cc(OCCCCCN4CCCCC4)ccc3C2=O)cc1OC,93.8%
12,Cc1cnc(C(=O)Nc2nc3ccc(S(=O)(=O)Nc4ccc(C(C)(C)C)cc4)cc3[nH]2)cn1,4.25% (active)
13,COc1ccc(/C=C/c2nc(Nc3ccc(Cl)cc3)c3ccccc3n2)cc1,70.5%
14,CCc1ccc(CNc2ccc(N3CCOCC3)c(C(=O)O)c2)cc1,125%
15,Cc1ccc(C(=O)/C(=C/c2ccc([N+](=O)[O-])cc2)SCc2ccc(Cl)cc2)cc1,88.2%
16,CC(=O)[C@H]1CCC/C=C/[C@@H]2C[C@H](O)C[C@H]2[C@H](O)/C=C/C(=O)O1,36.9%
17,COc1cc2oc(-c3cccc(C(=O)Nc4ccc(Cl)cc4)c3)cc(=O)c2c(O)c1OC,6.66% (active)
18,C[C@H]1[C@H]2[C@H]3CC[C@@H]4[C@@]5(C)CC[C@H](O)C(C)(C)[C@@H]5CC[C@@]4(C)[C@]3(C)CC[C@]23CO[C@]1(C)[C@@H](C(=O)/C=C\c1ccco1)C3,95.8%
19,CCCCCCOc1ccc(/C=N/Nc2cc(C)nc3ccc(Cl)cc23)cc1,28.5%
20,C=CC(=O)N[C@@H](/C=C/C(=O)OCC)Cc1ccc(-c2cc(Cl)cc(Cl)c2)cc1,40.3%

row,Structure (SMILES),growth
1,C=C1C(=O)O[C@H]2[C@H]1CC/C(COC(=O)NCc1c[nH]c3ccc(Cl)cc13)=C\CC[C@@]1(C)O[C@@H]21,25.3%
2,O=C(NO)c1ccc(-n2nc(-c3ccccc3)c3ccccc32)cc1,55.5%
3,C=C(C)[C@@H]1CC[C@]2(C(=O)N[C@H](CO)Cc3ccccc3)CC[C@]3(C)[C@H](CC[C@@H]4[C@@]5(C)CCCNC(C)(C)[C@@H]5CC[C@]43C)[C@@H]12,-60.5% (active)
4,O=C(O)c1ccc(-c2nn(-c3ccc(C(F)(F)F)cc3)cc2CNc2ccc(Oc3ccccc3)cc2)cc1,95.7%
5,O=C(Nc1cccc(C2=NCCN2)c1)c1ccc(-c2ccc(C(=O)Nc3cccc(C4=NCCN4)c3)cc2)cc1,97.6%
6,COc1cc(NC(C)CCCNC(=O)CCC(=O)NCCCNCCCCCCCCCCNCCCNC(=O)CCC(=O)NCCCC(C)Nc2cc(OC)cc3cccnc23)c2ncccc2c1 (stereo not given),64.5% [8 µM]
7,COc1cccc(-c2nc3occn3c2-c2ccnc(NCCNS(=O)(=O)c3ccc(C(F)(F)F)cc3)n2)c1,-23.5% (active)
8,COc1ccc(C(=O)Cn2c(C(=O)c3ccccc3)nc3ccccc32)cc1,-7.32% (active)
9,O=C(Cc1ccc(/C=C/C(=O)c2ncc[nH]2)cc1)Nc1ccc(Cl)cc1,5.07% (active)
10,O=C(Cn1c(C(=O)c2ccccc2)nc2ccccc21)c1ccc(F)cc1,56.2%
11,COc1cc(/C=N/NC(=O)c2cnn3c2NC(c2ccccc2)C3)ccc1OCc1ccccc1 (stereo not given),-1.22% (active)
12,COC(=O)/C=C1\S/C(=N\NC(=O)c2cc3ccc2/C=C\c2ccc(cc2)/C=C\3)N(Cc2ccccc2)C1=O,87.4%
13,COc1ccc(Cc2cnc(NC(=O)c3ccc4c(c3)OCCO4)s2)cc1,31.7%
14,COc1cc(-c2csc(NC(=O)c3cc(F)cc(C(F)(F)F)c3)n2)cc(OC)c1OC,20%
15,O=S(=O)(NCCNc1nccc(-c2c(-c3cccc(F)c3)nc3sccn23)n1)c1ccc(Br)cc1,63.6%
16,Cc1cc(C)c(S(=O)(=O)Oc2ccccc2[N+](=O)[O-])c(C)c1,-16.4% (active)
17,C=C(C)[C@@H]1CC[C@]2(CN)CC[C@]3(C)[C@H](CC[C@@H]4[C@@]5(C)CCCNC(C)(C)[C@@H]5CC[C@]43C)[C@@H]12,-42.3% (active)
18,COC(=O)c1ccc2c(c1)[n+](=O)c(C(C)=O)c(C(F)(F)F)n2[O-],-19.4% (active)
19,OCc1cnccc1NCCCOc1ccccc1,98.7%
20,CCCCCN1C=C/C(=C\C(=O)N(C)c2ccccc2Br)c2ccccc21,96.8%
